Hits are enriched below; roughly 2.5% of the tested compounds scored in any of these assays.
Pol kappa inh-1 = DNA polymerase kappa (human) inhibition; Q9UBT6; purified Pol kappa, fluorescent DNA synthesis assay, 10 min; Potency, µM (doses to about 107 µM), for the others: at the highest dose activity, negative = inhibition, actives largely listed as inhibitors; 400,000 compounds, 0.53% hits; AID 588579; note: % is set by controls: 0 for no effect and ±100 for the full control effect
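Activity was followed as the change in fluorescence between reads at 0 and 10 min after starting the reaction with 50 nM substrate. Beforehand, 10 nM polymerase had been preincubated with compound for 15 min at room temperature.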
Pol eta inh-1 = inhibitors of human DNA polymerase eta; Potency, µM (titrated, usually from 114 µM), without a hit: top-dose activity change, negative = inhibition, usual class: inhibitors; recombinant Pol eta, fluorescent DNA replication assay; AID 588591; 390,000 compounds, 1.2% hits; note: % is set by controls: 0 for no effect and ±100 for the full control effect
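Pol eta (10 nM) was preincubated with compounds for 15 min at room temperature, after which fluorescent replication substrate (50 nM final) was added to start the reaction. Fluorescence was read kinetically at 0 and 10 min.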
L3MBTL1 block = inhibitors of human L3MBTL1; Q9Y468; AlphaScreen L3MBTL1–H3K9me1 peptide binding; Potency, µM (titrated, usually from 57.1 µM), without a hit: top-dose activity, negative = inhibition, usual class: inhibitors; 230,000 compounds, 0.66% hits; AID 485360; note: % is set by controls: 0 for no effect and ±100 for the full control effect; nearly all actives have a fitted effect of over 60% in size
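Displacement of a biotinylated histone H3(1-15) peptide monomethylated at Lys9 (75 nM) from L3MBTL1 (50 nM) was measured by AlphaScreen after a 30 min room-temperature compound incubation; cefsulodin titration served as intraplate control.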
POLB inh = DNA polymerase beta (human) inhibition | Potency, µM (doses to about 114 µM), for the others: top-dose activity change, negative = inhibition, usual class: inhibitors | 340,000 compounds, 1.3% hits | Pol beta primer extension/strand displacement, fluorescence kinetic | P06746; note: % is set by controls: 0 for no effect and ±100 for the full control effect
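Human Pol beta at 10 nM; strand-displacement substrate 50 nM final. Compound exposure 15 min at room temperature before start, reaction 10 min at room temperature.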
APEX1 inh = inhibitors of human APE1 endonuclease; 350,000 compounds, 0.35% hits; Potency, µM (series often up to 65.8 µM), inactives show top-dose activity change, negative = inhibition, hits mostly inhibitors; P27695; recombinant APE1, TAMRA/BHQ-2 abasic DNA cleavage fluorescence;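 note: plate controls were vehicle for no effect and reference inhibitor for full effect; nearly all actives have a fitted effect of over 55% in size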
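Kinetic fluorescence read (525 ex/598 em nm, three reads 60 s apart) of AP-site incision; signal = third minus first read. Enzyme 0.75 nM, dual-labelled THF duplex 50 nM, compound preincubation 15 min RT.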
Pol iota inh = inhibitors of human DNA polymerase iota. 390,000 compounds, 1% hits. Pol iota fluorescent replication assay, 10 min. AID 588590. Potency, µM (highest dose often 115 µM), for inactives: top-dose activity, negative = inhibition, most hits filed as inhibitors
Target sequence (Q9UNA4 whole entry, looked up): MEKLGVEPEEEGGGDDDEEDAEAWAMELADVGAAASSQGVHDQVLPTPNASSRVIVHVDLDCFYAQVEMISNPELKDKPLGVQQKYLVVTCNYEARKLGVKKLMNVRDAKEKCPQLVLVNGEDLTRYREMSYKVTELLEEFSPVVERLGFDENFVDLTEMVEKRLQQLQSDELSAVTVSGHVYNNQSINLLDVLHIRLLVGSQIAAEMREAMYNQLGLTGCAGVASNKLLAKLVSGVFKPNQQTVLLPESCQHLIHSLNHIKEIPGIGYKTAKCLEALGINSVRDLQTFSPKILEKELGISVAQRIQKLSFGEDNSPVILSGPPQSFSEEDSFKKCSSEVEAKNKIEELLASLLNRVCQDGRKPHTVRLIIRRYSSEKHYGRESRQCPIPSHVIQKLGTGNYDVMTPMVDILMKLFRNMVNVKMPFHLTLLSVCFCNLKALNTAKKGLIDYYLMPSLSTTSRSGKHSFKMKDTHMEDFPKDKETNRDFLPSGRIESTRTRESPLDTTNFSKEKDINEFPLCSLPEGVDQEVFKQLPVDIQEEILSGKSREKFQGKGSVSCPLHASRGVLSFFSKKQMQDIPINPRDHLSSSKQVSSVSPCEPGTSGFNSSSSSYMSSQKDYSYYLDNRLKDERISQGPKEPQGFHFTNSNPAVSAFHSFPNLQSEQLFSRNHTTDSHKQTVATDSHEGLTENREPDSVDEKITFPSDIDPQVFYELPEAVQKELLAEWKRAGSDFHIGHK
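Fluorescent replication assay read twice, at 0 min and 10 min after adding 50 nM (final) substrate. Enzyme (10 nM) and compounds were first incubated 15 min at room temperature; enzyme-free buffer wells were negative controls.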
Pol kappa inh-2 = Pol kappa (human) inhibition, cherry-pick confirmation | shares compounds with Pol eta inh-1 | 920 compounds, 76% hits | Potency, µM, hits mostly inhibitors | AID 720501 | purified Pol-kappa, fluorescent strand-displacement substrate
Pol eta inh-2 = confirmation of human DNA polymerase eta inhibitors. shares compounds with Pol eta inh-1. Pol eta primer extension, TAMRA/BHQ fluorescence, 10 min. Potency, µM, usual class: inhibitors. 2,600 compounds, 64% hits
* = called active by the depositor; ? = inconclusive; . = no result given; [ ] = remark or other dose. Calls come from the whole dose curve; as a rule, active = well fitted curve in the direction sought with a large enough effect; inconclusive = small, poorly fitted or top-dose-only effect, or another doubt; inactive = no such curve, though single readings can be large; an effect the other way counts as inactive or inconclusive. Potency is the fitted concentration of half-maximal effect.

SMILES	Pol kappa inh-1	Pol eta inh-1	L3MBTL1 block	POLB inh	APEX1 inh	Pol iota inh	Pol eta inh-2	others
COc1cc(O)c(C(=O)O)c(-c2cc(O)c(O)cc2C)c1	?	10µM*	.	20µM*	20µM*	?	?
COc1ccc2c3c1O[C@H]1[C@@H](O)C=C[C@H]4[C@@H](C2)NCC[C@@]341	.	.	.	.	-3.0%	.	.
Cc1ccc(OCCn2cccc2/C=C2/C(=O)NC(=O)N(Cc3ccco3)C2=O)cc1	28.2µM*	20µM*	.	-14.4%	-10.1%	8.91µM*	67.5*
Cc1ccccc1N1C(=O)NC(=O)/C(=C\c2cnn(-c3ccccc3)c2)C1=O	-4.9%	22.4µM*	-16.9%	15.8µM*	-0.7%	-6.2%	?
C[C@H](N)C(=O)NCC(=O)N[C@H]1CSSC[C@@H](C(=O)O)NC(=O)[C@H](CO)NC(=O)[C@H]([C@@H](C)O)NC(=O)[C@H](Cc2ccccc2)NC(=O)[C@H]([C@@H](C)O)NC(=O)[C@H](CCCCN)NC(=O)[C@H](Cc2c[nH]c3ccccc23)NC(=O)[C@H](Cc2ccccc2)NC(=O)[C@H](Cc2ccccc2)NC(=O)[C@H](CC(N)=O)NC(=O)[C@H](CCCCN)NC1=O	5.2%[60.1 µM]	.	.	.	.	.	.
O=C(O)CCC(=O)NCCC1=c2ccccc2=N/C1=C\c1c(O)n(Cc2ccc(F)cc2)c(=S)[nH]c1=O	?	50.1µM*	-21.0%	-8.0%	-3.4%	?	?
O=c1[nH]c(O)c(/C=C2/C=CC(c3cc(Cl)ccc3Cl)=N2)c(=O)[nH]1	-5.8%	17.8µM*	.	17.0%	5.0%	32.2%	?
Cc1cc(/C=C2\C(=O)NC(=O)N(Cc3ccco3)C2=O)c(C)n1-c1ccc(O)cc1	39.8µM*	20µM*	39.8µM*	11.2µM*	-0.2%	?	?
COc1ccc(N2C(=O)/C(=C/c3ccc(C)o3)C(=O)NC2=S)cc1	-95.6%	12.6µM*	.	35.5µM*	-2.9%	25.1µM*	30.1*	Pol kappa inh-2=16.8*
c1ccc(CN2CCC3(CCc4ccccc43)CC2)cc1	6.2%[19.4 µM]	.	.	.	?	.	.
Cc1cc(/C=C2\C(=O)NC(=O)N(c3cccc(F)c3)C2=O)c(C)n1-c1ccc(C(=O)O)c(Cl)c1	?	14.1µM*	?	25.1µM*	-32.0%	?	33.8*
Cc1ccc(S(=O)(=O)Cc2ccc(C(=O)N3CCC4(CC3)OCCO4)o2)cc1	?	12.6µM*	?	10µM*	?	?	?
Nc1ccc([N+](=O)[O-])cc1O	.	.	.	.	17.5%	.	.
OC[C@@H]1O[C@H](OC2[C@@H](O)[C@@H](O)C(O)O[C@@H]2CO)[C@H](O)[C@@H](O)[C@@H]1OC1O[C@H](CO)[C@@H](O)[C@H](O)[C@@H]1O (some centres not stated)	11.5%[60.1 µM]	.	.	.	-4.2%	.	.
Cc1cc(/C=C2\C(=O)NC(=O)N(c3ccc(F)cc3)C2=O)c(C)n1-c1ccc(C(=O)O)cc1	-17.9%	?	?	14.9%	3.1%	?	.
Cc1cccc(N2C(=O)NC(=O)/C(=C\c3cccn3-c3ccc(Cl)cc3)C2=O)c1	79.4µM*	11.2µM*	-5.6%	22.4µM*	-0.1%	22.4µM*	60.1*
Clc1ccc(C(c2ccc(Cl)cc2)n2cc[n+](CC(OCc3ccc(Cl)cc3Cl)c3ccc(Cl)cc3Cl)c2)cc1 (configuration not stated)	-11.7%[60.1 µM]	?	5.1%	1.4%[57.1 µM]	-4.1%	?	.	Pol kappa inh-2=67*
Cc1c(Cl)cccc1N1C(=O)NC(=O)/C(=C\c2cc(C)n(-c3cccc(C(=O)O)c3C)c2C)C1=O	79.4µM*	35.5µM*	-12.0%	?	-5.6%	11.2µM*	?
Cc1ccc(-n2c(C)cc(/C=C3/C(=O)NC(=O)N(Cc4ccco4)C3=O)c2C)cc1	?	50.1µM*	?	?	?	20µM*	?
COc1ccc(COC(=O)CCNC(=O)c2ccc(Cl)cc2)cc1	-23.8%	-15.2%	6.1%	.	12.7%	22.8%	.

From PubChem BioAssay
